CHO-K1 Ca PAM: counter-screen for M1 PAMs: effect in parental CHO-K1 cells. ATP EC20, Fluo-8 calcium fluorescence; 0% at ATP EC20, 100% at ATP max. activation, % at 3 µM. 360,000 compounds, 0.02% hits. AID 602247;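 active means activation above the run cutoff, the mean activation of all test compounds plus 3 SD, cut at about 40% in these data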;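 further: peak over basal fluorescence ratio in a 140 s read after ATP addition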
NTR1 agonist: agonists of human neurotensin receptor NTR1; NTR1-U2OS beta-arrestin-GFP spot imaging, agonist mode; activation, % at 20 µM; 330,000 compounds, 0.17% hits; AID 493036;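 active means activation at or above 40% of the spot to cytoplasm intensity ratio, with at least 20 cells analyzed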
CHO-K1 Ca antag: nonselective inhibitor or artifact in parental CHO-K1 cells | AID 602250 | ATP-induced calcium, Fluo-8 fluorescence | 360,000 compounds, 0.6% hits | inhibition, % at 3 µM;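 active means inhibition above a per-plate cutoff, the plate's mean sample inhibition plus 3 SD, cut at about 24% in these data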
CHO-K1 Ca ag: nonselective activator or artifact in parental CHO-K1 cells. Fluo-8 calcium fluorescence; scaled to maximal ATP response, vehicle zero. activation, % at 3 µM. 360,000 compounds, 0.48% hits. AID 602248; in the data active means activation above about 15%;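 further: untransfected CHO-K1 host cells lacking M1 receptor as counterscreen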
TMEM16A act: activates or potentiates the mouse TMEM16A chloride channel. 340,000 compounds, 0.3% hits. AID 623877. B-score at 10 µM. HEK293 TMEM16A/YFP-H148Q/I152L, iodide quench fluorescence; stronger effect = lower value. Q8BHY3;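 active means fluorescence-ratio B-score plate-corrected deviation score at least 3 library SD below zero, with starting fluorescence score within 5 deviations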;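 further: channel opened by trigger with iodide after compound preincubation; score built on the fluorescence ratio of max minus min over baseline; more negative score means more quench and so TMEM16A activation or potentiation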
ANO1 block: blocks the mouse calcium-activated chloride channel TMEM16A; Q8BHY3; HEK293 TMEM16A/YFP iodide influx fluorescence, ionomycin; normalized B-score (activity score, 25-100; higher = stronger inhibition) at 10 µM; 310,000 compounds, 1.2% hits; AID 588511;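 active means ratio plate-corrected score three or more library SD toward inhibition, starting fluorescence score within five deviations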;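 further: score derived from kinetic fluorescence span divided by baseline fluorescence per well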
TMEM16A reconf: reconfirmed blocker of mouse TMEM16A calcium-activated chloride channel; shares compounds with ANO1 block; HEK293 TMEM16A/YFP-H148Q, iodide quench fluorescence; ionomycin added to raise cell calcium; inhibition, % at 10 µM; 2,300 compounds, 39% hits;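 active means mean duplicate percent inhibition, scaled so buffer wells are 0 and the reference blocker 100, over three buffer SD above buffer mean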
TMEM16A Ca cntr: counter-screen for TMEM16A inhibitors: effect on calcium mobilization; shares compounds with ANO1 block; TMEM16A/YFP HEK293, Fluo4 calcium mobilization; calcium response (% of ionomycin), % at 10 µM; 2,300 compounds, 2% hits;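 active means duplicate-averaged calcium signal over 20% of the ionomycin maximum, relative to buffer baseline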;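 further: each well's signal is peak minus trough fluorescence divided by its pre-addition baseline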
Parental YFP cnt: acts in parental YFP-HEK293 cells lacking TMEM16A, counter-screen | shares compounds with ANO1 block | iodide YFP quench, ionomycin | YFP ratio F(max-min)/F0 at 10 µM | 2,300 tested, under 10 active | AID 652233;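 active means yellow fluorescent protein signal ratio exceeding the buffer control mean by over 5 SD of those controls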;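 further: ratio is mean of duplicate wells from kinetic YFP trace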
ClC-1 rat inh: blocks the rat ClC-1 voltage-dependent chloride channel; shares compounds with ANO1 block; CHO ClC-1-YFP, iodide influx fluorescence quench; iodide control reads 0, buffer control 100; ratio percent, % at 10 µM; 2,300 tested, under 10 active;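 active means duplicate-mean ratio percent above the mean of iodide-only control wells, which defines zero, plus 5 of their SD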;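 further: higher percent means stronger block of ClC-1 iodide influx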
Target sequence (P35524 whole entry, looked up): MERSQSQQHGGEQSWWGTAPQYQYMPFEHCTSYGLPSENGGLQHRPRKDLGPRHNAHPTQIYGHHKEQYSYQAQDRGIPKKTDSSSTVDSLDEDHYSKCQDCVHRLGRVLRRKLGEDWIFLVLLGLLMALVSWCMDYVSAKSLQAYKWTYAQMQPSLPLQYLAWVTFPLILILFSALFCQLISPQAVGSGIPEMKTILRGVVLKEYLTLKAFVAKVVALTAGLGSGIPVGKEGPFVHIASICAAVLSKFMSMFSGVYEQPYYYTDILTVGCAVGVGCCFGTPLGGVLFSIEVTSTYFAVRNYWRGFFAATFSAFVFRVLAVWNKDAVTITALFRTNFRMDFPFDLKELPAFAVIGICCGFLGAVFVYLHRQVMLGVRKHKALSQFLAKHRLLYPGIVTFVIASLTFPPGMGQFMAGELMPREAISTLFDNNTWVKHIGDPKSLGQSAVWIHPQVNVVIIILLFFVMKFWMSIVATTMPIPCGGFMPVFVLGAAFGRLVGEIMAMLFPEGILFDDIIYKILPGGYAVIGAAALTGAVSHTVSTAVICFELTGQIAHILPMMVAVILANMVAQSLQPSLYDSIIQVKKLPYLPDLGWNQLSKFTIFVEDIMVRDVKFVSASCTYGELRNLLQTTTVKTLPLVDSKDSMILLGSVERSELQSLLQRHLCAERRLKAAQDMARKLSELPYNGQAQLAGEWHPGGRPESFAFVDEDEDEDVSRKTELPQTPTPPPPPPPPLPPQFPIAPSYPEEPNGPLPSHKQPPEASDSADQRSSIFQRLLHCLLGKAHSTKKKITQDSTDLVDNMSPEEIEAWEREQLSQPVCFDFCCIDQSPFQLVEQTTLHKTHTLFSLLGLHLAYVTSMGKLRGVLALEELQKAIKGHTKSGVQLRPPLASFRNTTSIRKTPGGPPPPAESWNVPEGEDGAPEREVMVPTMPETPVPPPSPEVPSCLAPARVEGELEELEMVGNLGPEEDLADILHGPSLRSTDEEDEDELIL
Numbers stand for hits; - = inactive; . = no result given. Hits are enriched below; roughly 2.2% of the tested compounds scored in any of these assays.

SMILES	CHO-K1 Ca PAM	NTR1 agonist	CHO-K1 Ca antag	CHO-K1 Ca ag	TMEM16A act	ANO1 block	TMEM16A reconf	TMEM16A Ca cntr	Parental YFP cnt	ClC-1 rat inh
COc1ccc([C@H]2CC(=O)C[C@@H](CCn3cc(-c4ccc(F)cc4)nn3)O2)cc1	-	.	-	-	.	.	.	.	.	.
CC(=O)C1=CCC(c2ccc(Cl)c(Cl)c2)N(S(=O)(=O)c2ccc(C)cc2)C1 (stereo not given)	-	.	-	-	.	.	.	.	.	.
c1ccc(COc2cccc(-c3cc4nc(NCc5ccc6c(c5)OCO6)ccn4n3)c2)cc1	-	.	-	-	.	.	.	.	.	.
CC[n+]1c(/C=C2/C=C(C)CC(C)(C)C2)sc2ccc(OC)cc21	-	-	-	-	-	25	56%	-	-	-
CSc1nc2ccc(NS(=O)(=O)c3ccccc3F)cc2s1	-	-	-	-	-	-	.	.	.	.
CCOC(=O)[C@]12CCCC=C1N(Cc1ccc3c(c1)OCO3)C(=O)[C@H](CC(=O)NCc1cccc(C(F)(F)F)c1)C2	-	.	-	-	.	.	.	.	.	.
O=C(Nn1nnnc1Nc1ccccc1)C12CC3CC(CC(C3)C1)C2	-	-	-	-	-	25	-	-	-	-
O=C(C(=O)N1CCOCC1)c1cn(CCOc2ccccc2)c2ccccc12	-	-	-	-	-	-	.	.	.	.
COc1cccc(-c2nc3nc(C)cc(C)n3c2NCc2ccccc2)c1	-	.	-	-	.	.	.	.	.	.
CC1=NN(c2ccccc2)C(=O)/C1=C\C=C1\N(C)c2ccccc2C1(C)C	-	-	-	-	-	-	30%	-	-	-
CCc1nc2ccc(C(=O)NCCCn3ccnc3)cn2c1N(C)Cc1nccs1	-	.	-	-	.	.	.	.	.	.
CCCN(C)C1CN(Cc2cn(Cc3cccc(Cl)c3)nn2)S(=O)(=O)C1 (stereo not given)	-	.	-	-	.	.	.	.	.	.
CCCOC(=O)CSc1nnc(-c2cc(OC)c(OC)c(OC)c2)o1	-	-	-	-	-	-	.	.	.	.
CCNC(=O)N(C)C[C@H]1N[C@@](Cc2ccccc2)(C(=O)OC)[C@H]2C(=O)N(C)C(=O)[C@@H]12	-	-	-	-	.	.	.	.	.	.
CC1(C(=O)Nc2cccc(Oc3ccccc3)c2)CCN1Cc1cc2ccccc2o1 (stereo not given)	-	.	-	-	.	.	.	.	.	.
COc1ccccc1C(c1nnnn1CCc1ccccc1)N1CCCCCC1 (stereo not given)	-	-	-	-	-	25	18.5%	-	-	-
COc1ccc(CCn2c(=S)[nH]c3cc(C(=O)NCc4ccco4)ccc3c2=O)cc1OC	-	-	-	-	-	25	-	-	-	-
O=C(CSc1n[nH]c(=O)n1Cc1ccco1)Nc1ccccc1	-	-	-	-	-	-	.	.	.	.
CC1CCCN(C(=O)C(C)Sc2nc(-c3ccccc3)cc(C(F)(F)F)n2)C1 (stereo not given)	-	-	-	-	-	100	-	-	-	-
O=C1CCN(CCCN2CCC(=O)NC2=S)C(=S)N1	-	.	-	-	.	.	.	.	.	.
COCOc1ccc(-c2ncc(OCCN3CCCC3=O)nc2NC(=O)c2cc3ccccc3s2)cc1	-	.	-	-	.	.	.	.	.	.
COc1ccc(NC(=O)c2cnc3sccn3c2=O)cc1	-	-	-	-	-	100	-	-	-	-
CCN1CCN(c2ccc(Cl)cc2NC(=O)c2ccc(-n3nc(C)cc3C)cc2)CC1	-	-	-	-	-	.	.	.	.	.
COc1ccc2oc3cc(C)[n+]([O-])c(-c4ccc(Br)cc4)c3c2c1	-	-	-	-	-	25	22%	-	-	-
Clc1ccc(OCCN2CCN(c3ncnc4sccc34)CC2)cc1	-	-	33.5	-	-	100	16.0%	-	-	-
SMILES	CHO-K1 Ca PAM	NTR1 agonist	CHO-K1 Ca antag	CHO-K1 Ca ag	TMEM16A act	ANO1 block	TMEM16A reconf	TMEM16A Ca cntr	Parental YFP cnt	ClC-1 rat inh
NC(=O)C1CCN(C2=C(Cl)C(=O)c3ccccc3C2=O)CC1	-	-	-	-	-	100	28.5%	-	-	-
CC1(C(=O)NS(=O)(=O)C2CC2)CCCN(C(=O)Cc2ccc3ccccc3c2)C1 (stereo not given)	-	.	-	-	.	.	.	.	.	.
COc1ccc(CCNC(=O)COC(=O)c2cc(S(=O)(=O)N3CCCC3)ccc2O)cc1	-	-	-	-	-	.	.	.	.	.
O=C1CC2(CCCC2)C(=O)N1CN1CCN(S(=O)(=O)c2cc(F)ccc2F)CC1	-	.	-	-	.	.	.	.	.	.
Cc1cc(N2CCC(C)CC2)nc(NCc2ccccc2)n1	-	-	-	-	-	100	-	-	-	-
COc1ccc(NS(=O)(=O)c2ccc3c(c2)Cc2ccccc2-3)cn1	-	-	-	-	-	25	-	-	-	-
Cc1cc(Nc2ccccc2)nc(NCc2ccccc2)n1	-	-	27	-	-	100	-	-	-	-
O=C1NC(=O)c2c(Br)c(Br)c(Br)c(Br)c21	-	.	-	-	-	.	.	.	.	.
O=C(c1ccc(CNS(=O)(=O)c2ccccc2)cc1)N1CCN(Cc2ccccc2)CC1	-	-	-	-	-	25	-	-	-	-
O=C(COC(=O)C12CC3CC(CC(C3)C1)C2)Nc1ccc(OC(F)F)cc1	-	-	-	-	-	25	-	-	-	-
CCN(C(=O)CN1CCN(c2ccccc2F)CC1)c1c(N)n(Cc2ccccc2)c(=O)[nH]c1=O	-	-	-	-	-	100	-	-	-	-
CCOc1ccc(C2OCCC(C)O2)cc1OC (stereo not given)	-	.	-	-	-	.	.	.	.	.
O=C1CC(N2CCN(c3nc4ccccc4s3)CC2)C(=O)N1Cc1cccs1 (stereo not given)	-	-	-	-	-	100	30%	-	-	-
CCOC(=O)Cc1csc(SCC(=O)Nc2cccc(Cl)c2)n1	-	-	-	-	-	100	26.5%	-	-	-
Cn1c(CNS(=O)(=O)c2ccc(F)cc2)n[nH]c1=S	-	-	-	-	-	100	-	-	-	-
CCOC(=O)N1CCC(N(CCOC)C(=O)Nc2ccc(CC)cc2)CC1	-	-	-	-	-	-	.	.	.	.
COc1cc(NS(=O)(=O)c2ccc(C)cc2C)cc(OC)c1OC	-	-	-	-	-	100	28%	-	-	-
CCN(C)C1CN(Cc2cn(Cc3ccc(C(F)(F)F)cc3)nn2)S(=O)(=O)C1 (stereo not given)	-	.	-	-	.	.	.	.	.	.
CCn1c(SCC(=O)c2ccc3c(c2)OCCO3)nnc1C(C)C	-	-	-	-	-	-	-	-	-	-

Bioassay records: PubChem BioAssay, several laboratories
